# Data as given in PubChem BioAssay AID1159524 (National Center for Advancing Translational Sciences (NCATS), 2015).
# Screen size: about 410,000 compounds; about 5,100 (1.2%) were called active. About 8% were inconclusive and are not listed. Calls come from the whole dose curve; tested in HEK293T cells. Shown is part of a subset that was picked to be rich in actives. A call without a number means that no potency is given here.
# Assay: High Throughput Screening for Foot and Mouth Disease Virus Antivirals; note: read-out not given here; nearly all actives have a fitted effect of over 45% in size
# Settings: FMDV antiviral cell-based qHTS; series mostly up to 57.9 µM
# Potency is the fitted concentration of half-maximal effect.
row,Compound,Potency
1,Cc1ccc(CSc2nc3[nH]ncc3c(=O)[nH]2)cc1,inactive
2,CCCCCc1c(Cc2ccccc2)ncn1CCc1ccccc1OC,35.5 µM (active)
3,Cc1ccc(OCCCC(=O)N2CCOCC2)c(C)c1,inactive
4,O=C(/C(=C/c1cccc(Cl)c1)c1nc2ccccc2[nH]1)c1ccccc1,7.94 µM (active)
5,COc1ccc(C(CCN(Cc2ccc(OC)c(OC)c2)C(=O)CCl)c2ccccc2)cc1 (stereo not drawn),31.6 µM (active)
6,COCCn1c(=O)c(-c2cc(F)cc(F)c2)nc2cncnc21,inactive
7,Cc1c(O)cc(O)c2c(=O)c(-c3ccc(O)cc3)coc12,inactive
8,Cc1cc(S(=O)(=O)N2CCOCC2)ccc1OCC(=O)N1CCOCC1,inactive
9,O=C(c1cccc(Cl)c1)N1CCN(CCc2ccncc2)CC1,inactive
10,Cc1nnc2n1N=C(c1ccc3c(c1)NC(=O)CO3)CS2,inactive
11,COc1cc(CCC(=O)Nc2ccncc2Cl)cc(OC)c1OC,inactive
12,C=CCN1C(=O)NC(=O)/C(=C/c2ccc(OCC(=O)Nc3ccc(C)cc3)cc2)C1=O,inactive
13,Cc1ccc(-c2cn3c(n2)sc2cc(C(=O)NCCCc4ccccc4)ccc23)cc1,inactive
14,CCCN(CCC)CCCNC(=O)Cn1cc2c(n1)-c1c(oc(C(=O)N3CCCC3)c1C)CC2,inactive
15,CCOc1ccc(NC(=O)CC2C(=O)N(c3cccc(OC)c3)C(=O)N2C2CCCCC2)cc1 (stereo not drawn),inactive
16,O=C(Nc1cc(C(=O)Nc2ccc(S(=O)(=O)O)cc2)cc(C(=O)Nc2ccc(S(=O)(=O)O)cc2)c1)Nc1cc(C(=O)Nc2ccc(S(=O)(=O)O)cc2)cc(C(=O)Nc2ccc(S(=O)(=O)O)cc2)c1,inactive
17,CCOC(=O)c1c(NC(=O)CCl)sc(C(=O)N(CC)CC)c1C,20 µM (active)

row,Compound,Potency
1,Cc1nc2cnc(Nc3ccccc3)nc2n(C[C@H]2CCCO2)c1=O,inactive
2,Cc1csc(NC(=O)C2CCN(S(=O)(=O)c3ccccc3)CC2)n1,inactive
3,O=C(c1cnccn1)N1CCC2(CCCN(Cc3ccccc3)C2)CC1,inactive
4,CCc1noc(C)c1C(=O)NCCN1Cc2cc(OC)ccc2OC(CC)C1 (stereo not drawn),inactive
5,Cc1cccc(N2CCN(C(=O)c3oc(=O)c4ccccc4c3-c3ccccc3)CC2)c1C,inactive
6,CCCCCCCCCCCCn1ccc(=N)cc1,17.8 µM (active)
7,O=C(NC(=S)NC1CCSC1=O)c1ccccc1F (stereo not drawn),inactive
8,COc1ccccc1C(=O)N[C@@H]1c2ccccc2C2(CCN(Cc3nc(C(C)C)cs3)CC2)[C@H]1O,11.2 µM (active)
9,COc1ccc(C2=NS(=O)(=O)N(C)C(C(=O)NC(C)c3ccccc3)=C2)cc1 (stereo not drawn),inactive
10,Cc1nnc(SCc2cc(=O)c3cc(F)ccc3[nH]2)n1C,inactive
11,OC[C@@H]1CN(Cc2ccc(-c3ccccc3)cc2)C[C@H](n2cnc3c(NC4CCCC4)ncnc32)O1,15.8 µM (active)
12,Cc1ccc(NS(=O)(=O)c2ccc3c(c2)CC(=O)N3)cc1Cl,inactive
13,CCc1nn(CC(=O)Nc2cc(C)cc(C)c2)c(=O)c2cc3sccc3n12,inactive
14,O=C(c1csnn1)N1CCC2(CCN(Cc3nccs3)CC2)CC1,inactive
15,Cc1csc2nc(COC(=O)c3ccccc3NC(=O)c3ccccc3Cl)cc(=O)n12,inactive
16,Cc1cccc(-n2ncc(C(=O)N3CCc4ccccc4C3)c2C2CCN(C(=O)OC(C)(C)C)CC2)c1,2 µM (active)
